# Unmarked numbers belong to inactive results. Results filed as inconclusive are left out. The source made the active and inactive calls. Calls follow the shape of the dose curve; as a rule, active = well fitted curve in the direction sought with a large enough effect; inconclusive = small, poorly fitted or top-dose-only effect, or another doubt; inactive = no such curve, though single readings can be large; an effect the other way counts as inactive or inconclusive.
# Experiment: Validation qHTS assay for inhibitors of Activation Induced Cytidine Deaminase (AID): UDG Counterscreen signal (AID 1347427); also: 0% is about no effect
# Conditions: biochemical UDG counterscreen, fluorescence signal; series mostly up to 115 µM; activity, negative = inhibition: at the top concentration
# Summary of the method: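 Counterscreen read of UDG activity (2 U/mL, 4/3x) in the FRET deamination format with AID (1 uM, 4/3x), DJC20/DJC23 substrates (250 nM, 4x), 4 h at room temperature. NaOH stop, fluorescence at 560 ex/665 em.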
row,SMILES,"activity, negative = inhibition"
1,CC(C)C[C@H]1C(=O)N2CCC[C@H]2[C@]2(O)O[C@](NC(=O)[C@@H]3C=C4c5cccc6[nH]c(Br)c(c56)C[C@H]4N(C)C3)(C(C)C)C(=O)N12,7.21%
2,COc1cc2c(cc1O)CC[C@@H]1[C@@H]2CC[C@]2(C)[C@@H](O)CC[C@@H]12,10.2%
3,C[C@@H]1C(=O)NC2=Nc3cccc(Cl)c3CN21,11.2%
4,C[C@]12CC[C@@H]3c4ccc(O)cc4CC[C@H]3[C@@H]1CC[C@@H]2O,5.95%
5,CNCCC=C1c2ccccc2CCc2ccccc21,4.6%

# Experiment: Primary qHTS for inhibitors of La Crosse Virus (LACV) - induced cell death in SH-SY5Y cells (AID 1508616); also: potency is read from the fitted curve at half-maximal effect;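 as to activity change: top concentration of the series differs between compounds; 0% = infected DMSO wells and 100% = uninfected DMSO wells; higher means more rescue of cells from virus-induced death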
# Conditions: SH-SY5Y LACV cytopathicity rescue, ATP luminescence, 6 d; series mostly up to 4.29 µM; activity change: at the top concentration
# Summary of the method: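 Readout was luminescence from ATPLite 1step added after a 6-day LACV infection (0.01 MOI) of SH-SY5Y cells that had received pin-transferred compound 24 hr after seeding.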
SMILES,activity change,Potency
OCc1ccccc1O,2.95%,
CC1=C(C(=O)O)N2C(=O)[C@@H](NC(=O)[C@H](N)c3ccc(O)cc3)[C@H]2SC1,-13.6%,
CC(=O)OCC(=O)[C@@]12N=C(C)O[C@@H]1C[C@H]1[C@@H]3CCC4=CC(=O)C=C[C@]4(C)[C@H]3[C@@H](O)C[C@@]12C,3.29%,
CC(C)C[C@H]1C(=O)N2CCC[C@H]2[C@]2(O)O[C@](NC(=O)[C@@H]3C=C4c5cccc6[nH]c(Br)c(c56)C[C@H]4N(C)C3)(C(C)C)C(=O)N12,3.83% [at 9.63 µM],
CC(O)(P(=O)(O)O)P(=O)(O)O,-7.67%,
CCCCOc1ccc(C(=O)CCN2CCCCC2)cc1,-0.887%,
C/C=C(/C(=C/C)c1ccc(O)cc1)c1ccc(O)cc1,26.8%,
CN(C)C(=S)SC(=S)N(C)C,-8.95%,
CC(=O)OCC(=O)[C@@]1(OC(C)=O)[C@@H](C)C[C@H]2[C@@H]3C[C@H](F)C4=CC(=O)C=C[C@]4(C)[C@@]3(F)[C@@H](O)C[C@@]21C,7.33%,
COc1cc(-c2ccc(=O)[nH]n2)ccc1OC(F)F,-1.22%,
CC(=O)OCC(=O)[C@@]12OC(C)(C)O[C@@H]1C[C@H]1[C@@H]3C[C@H](F)C4=CC(=O)C=C[C@]4(C)[C@@]3(F)[C@@H](O)C[C@@]12C,31.7%,
COc1cc2c(cc1O)CC[C@@H]1[C@@H]2CC[C@]2(C)[C@@H](O)CC[C@@H]12,,631 nM (active)
CCCN1CCCC[C@H]1C(=O)Nc1c(C)cccc1C,-15.3%,
C[C@@H]1C(=O)NC2=Nc3cccc(Cl)c3CN21,15.8% [at 9.63 µM],
C#C[C@]1(O)CC[C@H]2[C@@H]3CCC4=CC(=O)CC[C@@H]4[C@H]3CC[C@@]21C,1.76%,
Cc1c(C(N)=O)cc([N+](=O)[O-])cc1[N+](=O)[O-],9.22%,
C[C@]12CC[C@@H]3c4ccc(O)cc4CC[C@H]3[C@@H]1CC[C@@H]2O,-15.4% [at 9.63 µM],
c1ccc(CNCCNCc2ccccc2)cc1,23.7%,
COC(=O)[C@@H]1CC2=CC(=O)CC[C@]2(C)[C@@]23O[C@@H]2C[C@@]2(C)[C@@H](CC[C@@]24CCC(=O)O4)[C@H]13,-3.92%,
CCN(CC)CCOC(=O)C(c1ccccc1)C1CCCCC1 (centres undefined),9.67%,
C/C=C/c1ccc(OC)cc1,6.92%,
O=C(O)CCCCC(=O)O,16.6%,
O=C1c2ccccc2C(=O)C1c1ccccc1,6.49%,
CCOc1ccc2nc3cc(N)ccc3c(N)c2c1,-4.63%,
C=C1C[C@H]2[C@@H]3C=C(C)C4=CC(=O)CC[C@]4(C)[C@H]3CC[C@]2(C)[C@@]1(OC(C)=O)C(C)=O,42.1%,
C[C@]12C=CC(=O)C=C1CC[C@@H]1[C@@H]2[C@@H](O)C[C@@]2(C)[C@H]1CC[C@]2(O)C(=O)CO,8.95%,
CCCCc1nc(Cl)c(CO)n1Cc1ccc(-c2ccccc2-c2nn[nH]n2)cc1,2.68%,
Cc1c(N(C)CS(=O)(=O)O)c(=O)n(-c2ccccc2)n1C,-9.13%,
CC(C)=CCC1C(=O)N(c2ccccc2)N(c2ccccc2)C1=O,-3.57%,

# Source: PubChem BioAssay (NCATS)
